Assay outcomes deposited in PubChem BioAssay by several laboratories.
Hits are enriched below; roughly 2.8% of the tested compounds scored in any of these assays.
Peg3 promoter: Peg3 promoter activity inhibition | AID 588405 | inhibition, % at 20 µM | HeLa PEG-Prom luciferase reporter, luminescence, overnight | 1.7% of 360,000 active;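 active means inhibition of at least 50% at 20 µM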
HIF-2a block: HIF-2a inhibition; 786-0 RCC cells HIF-2a reporter, luciferase luminescence, overnight; inhibition, % at 18.8 µM; 0.72% of 360,000 active;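 active means inhibition of the luminescence signal of 40% or more relative to plate controls, in a single-dose primary screen at 18.75 µM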
TRPM1 prom inh: inhibitors of MITF-driven TRPM1 promoter in melanoma cells. SK-MEL-5 TRPM1 promoter luciferase, 24 h. inhibition, % at 12.5 µM. 0.83% of 330,000 active;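 active means mean inhibition across replicates of 60% or more, whatever share of single replicates reaches that level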
KKLEB tox: reduces viability of KKLEB cystic fibrosis airway cells; 0.36% of 360,000 active; activity change (cytotoxicity), % at 5 µM; KKLEB CF airway cells viability, ATPlite luminescence, overnight; active compounds read low; cells stimulated with P. aeruginosa culture filtrate; AID 602141;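 active means corrected activity change at or below -50% at 5 µM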
Shn3 inh set2: reduces Shn3 3'UTR luciferase signal in osteoblasts. Clone20 osteoblast Shn3 3'UTR firefly luciferase, 24 h. inhibition, % at 12.5 µM. 0.52% of 360,000 active;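 active means mean inhibition of at least 75% with every replicate also reaching 75%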;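 further: 0% = median of neutral control wells and 100% = pilot-screen positive control compound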
CF NFkB block: blocks PAF-induced NF-kB reporter in cystic fibrosis cells. KKLEB NF-kB-GFP reporter, GFP fluorescence overnight. inhibition, % at 5 µM. 0.86% of 360,000 active. AID 588850;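 active means at least 50% inhibition at 5 µM, scaled per plate between neutral and stimulator controls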;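 further: PAF is a Pseudomonas aeruginosa culture filtrate used as stimulus; plate controls were PAF-stimulated DMSO wells for no effect and unstimulated DMSO wells for full effect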
CF NFkB conf: confirmation of cystic fibrosis induced NF-kB inhibitors; inhibition, % at 5 µM; KKLEB CF airway cells, PAF-induced NF-kB-GFP fluorescence, overnight; 64% of 1,300 active; shares compounds with CF NFkB block; in the data active means inhibition above about 40%;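 further: stimulus PAF is a Pseudomonas aeruginosa filtrate and not platelet activating factor; plate controls were DMSO wells with stimulus for no effect and unstimulated DMSO wells for full effect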
Starred values were filed as active, the others as inactive; . = not tested or not shown.

SMILES	Peg3 promoter	HIF-2a block	TRPM1 prom inh	KKLEB tox	Shn3 inh set2	CF NFkB block	CF NFkB conf
O=C(NCc1ccc(F)cc1)c1c2c(nc3ccccc13)CCN(Cc1ccccc1)C2	9.6	12.8	2.0	-17.4	-8.6	19.8	.
Cc1ccc(NS(=O)(=O)c2ccc(-c3cnc(C4CC4)o3)cc2)cc1	16.8	7.3	-3.4	-1.7	31.4	27.6	.
Cc1ccc(CN(CC(=O)NC2CCCC2)C(=O)c2csnn2)cc1	1.8	5.2	-4.7	3.3	3.0	-6.8	.
CC(=O)OCCN1c2ccccc2Sc2cnccc21	26.4	23.8	.	-3.2	-7.6	65.1*	66.5*
CC(NC(=O)Cc1ccsc1)c1ccc(Cl)cc1Cl (stereo not drawn)	-11.2	-5.9	6.6	11.2	12.7	2.5	.
COc1ccc(CN(CCC(c2ccc(F)cc2)C2CCOC(C)(C)C2)C(=O)c2ccco2)cc1 (stereo not drawn)	50.5*	1.7	10.4	-14.9	8.1	73.5*	49.5*
O=c1cc(-c2ccco2)oc2c1ccc1ccccc12	6.2	-9.8	-9.5	-9.9	18.1	-54.2	.
CN(CCOc1ccccc1)S(=O)(=O)c1ccc2oc3ccccc3c2c1	13.7	8.9	2.9	0.8	4.8	3.0	.
CC(=O)Nc1c(Br)cc2c(c1Br)C(=O)c1ccccc1-2	-4.8	-17.7	-2.9	-5.8	-0.4	0.1	.
CC/C(=N/Nc1ccc(Cl)cc1)c1cnnc(SC)n1	2.3	10.7	-3.0	7.2	3.5	-9.8	.
COc1ccc(NC(=O)Cn2ncc(Cl)c(Cl)c2=O)cc1S(=O)(=O)N1CCOCC1	97.1*	37.3	-5.1	-14.2	19.3	54.6*	18.0
Cc1ccccc1-n1nc(C(=O)c2cccs2)cc(-c2nc3ccccc3[nH]2)c1=N	25.6	5.2	7.8	-21.1	17.1	18.5	.
O=C(Nc1cccnc1)c1cn(-c2ccccc2)nc1-c1cccs1	-115.6	-189.6	-56.0	1.1	-19.1	8.4	.
CC1(C(=O)NS(=O)(=O)c2ccccc2OC(F)(F)F)CCN1C(=O)c1ccco1 (stereo not drawn)	1.4	1.0	.	-0.6	-6.2	-3.7	.
CCOc1ccc(-n2c(C)c(C(C)=O)c3cc(O)ccc32)cc1	12.1	31.6	-8.1	2.5	3.7	57.0*	84.1*
CC1=C(/C=C/C(C)=C/C=C/C(C)=C\C(=O)O)C(C)(C)CCC1	-20.3	12.8	-33.5	-9.3	-7.9	65.9*	69.8*
O=C(CC(=O)c1cc(Cl)ccc1O)c1ccccc1	-195.1	-294.1	-16.2	0.5	-23.5	-28.0	.
Cc1cccn2c(CNCC3(c4ccccc4)CCCC3)c(C(=O)N3CCOCC3)nc12	47.1	12.6	-1.3	-28.0	39.2	58.7*	6.5
COc1ccc(CC(=O)Nc2cc(S(=O)(=O)N3CCCCC3)ccc2OC(C)C)cc1OC	9.1	21.7	.	6.0	0.9	-6.3	.
CCN(CC)S(=O)(=O)c1ccc(NC(=O)Nc2cccc(C(F)(F)F)c2)cc1	52.1*	29.1	60.5*	-48.7	95.6*	61.1*	81.4*
CC(=O)c1c(C)n(-c2ccc(C)cc2C)c2ccc(O)cc12	13.7	33.8	-12.9	-10.4	15.0	64.8*	68.5*
O=C(NCCc1ccccc1)c1coc(=O)c(Br)c1	106.8*	8.9	-4.4	4.3	-9.3	69.0*	75.7*
Nn1c(SCC(=O)Nc2ccc(S(=O)(=O)N3CCCC3)cc2)nnc1C(F)(F)F	15.1	28.6	13.6	2.6	5.1	9.5	.
O=[N+]([O-])c1ccc(-c2nn(-c3ccccc3)cc2/C=N/n2c(-c3cccs3)n[nH]c2=S)cc1	14.0	5.0	1.8	-34.4	-3.0	55.6*	-7.2
O=C(N/N=C/c1ccccc1Cl)c1[nH]c2ccc(Br)cc2c1-c1ccccc1	14.0	13.2	53.5	-14.0	10.2	63.2*	76.0*
O=C(NCc1cccc(Br)c1)c1cc(-c2ccccc2)nn1CC1CC(c2cccc([N+](=O)[O-])c2)=NO1 (stereo not drawn)	2.1	7.3	-5.4	-10.0	64.7	-1.6	.
CC(C)[n+]1ccn(C2=C([O-])c3ccccc3C(=O)/C2=N\S(=O)(=O)c2ccccc2)c1	1.2	-16.6	54.9	-1.8	-9.1	-0.8	.
CC(=O)Nc1ccc(-c2ccnc3c2CC(C(=O)NCc2ccccc2)O3)cc1 (stereo not drawn)	-19.8	16.6	.	-24.0	1.9	55.7*	48.8*
